What all share (format): functional
In assay [1] the target is Solute carrier family 2, facilitated glucose transporter member 1 (Homo sapiens) (UniProt P11166). The assay is described as follows: ST_JUDE_LEISH: Cytotoxicity at 2uM final concentration against transgenic Leishmania Mexicana promastigotes LmGLUT1 that are glucose transport deficient and complemented with the human glucose transporter GLUT1. Activity is measured by DNA content using SYBR green in vitro.

The target of assay [2] is Hexose transporter 1 (Plasmodium falciparum) (UniProt O97467). The assay is described as follows: ST_JUDE_LEISH: Cytotoxicity at 2uM final concentration against transgenic Leishmania Mexicana promastigotes LmPfHT that are glucose transport deficient and complemented with the Plasmodium falciparum hexose transporter. Activity is measured by DNA content using SYBR green in vitro.

Assay [3] addresses Glucose transporter (Leishmania mexicana) (UniProt O61059). The assay is described as follows: ST_JUDE_LEISH: Cytotoxicity at 2uM final concentration against transgenic Leishmania Mexicana promastigotes LmGT2 that are glucose transport deficient and complemented with the L. Mexicana glucose transporter 2. Activity is measured by DNA content using SYBR green in vitro.

SMILES strings stand for the structures.

Sequence of Solute carrier family 2, facilitated glucose transporter member 1 (Homo sapiens) (P11166 whole entry): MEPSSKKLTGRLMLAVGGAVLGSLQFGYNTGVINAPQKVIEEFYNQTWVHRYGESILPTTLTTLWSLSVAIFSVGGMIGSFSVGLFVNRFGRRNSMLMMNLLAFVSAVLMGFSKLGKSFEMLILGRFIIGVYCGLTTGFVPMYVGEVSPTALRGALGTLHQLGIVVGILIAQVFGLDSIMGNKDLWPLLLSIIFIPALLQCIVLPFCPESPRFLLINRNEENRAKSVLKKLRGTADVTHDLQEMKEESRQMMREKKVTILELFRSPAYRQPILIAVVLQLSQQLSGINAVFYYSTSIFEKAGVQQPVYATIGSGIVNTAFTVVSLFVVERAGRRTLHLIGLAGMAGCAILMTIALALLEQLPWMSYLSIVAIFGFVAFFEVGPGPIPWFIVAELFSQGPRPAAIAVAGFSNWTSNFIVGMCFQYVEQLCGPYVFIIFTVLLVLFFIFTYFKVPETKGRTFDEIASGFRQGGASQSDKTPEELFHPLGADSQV

As usually defined, the inhibition is the relative decrease from the control value, in per cent. Take `COc1ccc2nccc([C@@H](O)CN3CCC(NC/C=C/c4cccnc4)CC3)c2c1`: the inhibition in assay [1] was found to be 1.71%; in assay [2] it was 2.98%; in assay [3] it was 2.59%.

For `CC(C)N1CCC(N(Cc2ccc(-c3ccc(C(F)(F)F)cc3)cc2)C(=O)Cn2c(SCc3cccc(F)c3F)cc(=O)c3c2CCC3)CC1`, the values for the inhibition in assay [1], in assay [2] and in assay [3] were 4.88%, -0.24% and -3.84%, respectively.

In the case of `C[C@H](Cc1ccc(CCc2ccc(C[C@@H](C)NC[C@H](O)c3cccc(Cl)c3)cc2)cc1)NC[C@H](O)c1cccc(Cl)c1`, the inhibition worked out at 59.1% in assay [1], 10.7% in assay [2] and 58.5% in assay [3].

For `O=S(=O)(NCCN1CCCC1)c1ccc(-c2ccccc2CNC2Cc3ccccc3C2)cc1`, the inhibition in assay [1] turned out to be 66.1%; in assay [2] it was 67.7%; in assay [3], 50.5%.

Turning to `CC(C)C[C@@H](/C=N/NC(N)=O)NC(=O)[C@H](CC(C)C)NC(=O)[C@H](CC(C)C)NC(=O)OCc1ccccc1`, the inhibition in assay [1] was determined as 5.02%; in assay [2] it was 6.9%; in assay [3] it was 4.41%.

With `Fc1cccc(COc2ccc(Nc3ncnc4sc(C#C[C@H]5CCCN5)cc34)cc2F)c1`, the inhibition is 0.5% in assay [1], 2.54% in assay [2] and 0.52% in assay [3].

As to `CC1(C)NC(N)=NC(=N)N1OCCSCc1cc(Cl)sc1Cl`, the inhibition worked out at 6.6% in assay [1], 7.38% in assay [2] and 2.82% in assay [3].

For `OC(CNC1CCCCC1)Cn1c2ccc(Br)cc2c2cc(Br)ccc21` (stereo not drawn), the inhibition in assay [1] turned out to be 0.51%; in assay [2], 0.28%; in assay [3], 0.64%.

With `CCn1ccc2c(N3CCCCS3(=O)=O)cc(C(=O)N[C@@H](Cc3ccccc3)[C@H](O)CNC3CCCCC3)cc21`, the inhibition in assay [1] was 5.11%; in assay [2], 5.66%; in assay [3], 3.42%.

As for `Oc1ccc2[nH]c(-c3cccc(F)c3)nc2c1CN1CCCC1`, the values for the inhibition in assay [1], in assay [2] and in assay [3] were 4.75%, 3.49% and 1.21%, respectively.

Regarding `CCNc1cc(C(=O)N[C@@H](Cc2ccccc2)[C@H](O)CNC2C3CC4CC(C3)CC2C4)cc(N2CCCCS2(=O)=O)c1` (stereo partly drawn), the inhibition in assay [1] was 0.69%; in assay [2], 0.88%; in assay [3] it was -1.02%.

`CCCCCOc1ccc(/N=C2\C=C(O)C(=O)c3ccccc32)cc1`: the inhibition in assay [1] was determined as 1.82%; in assay [2], 2.9%; in assay [3], 2.17%.

For the compound `Cn1cc(C(=O)Nc2cccc(-c3cccc(-c4nc5cc(F)ccc5[nH]4)c3)c2)n(C)c1=O`, the results for the inhibition in assay [1], in assay [2] and in assay [3] were 8.03%, 5.98% and 5.83%, respectively.

On to `CN1CCCc2cc(NC(=O)C=Cc3ccc(-c4ccc(F)cc4F)o3)ccc2C1`, for which the inhibition in assay [1] is 6.23%; in assay [2], 5.24%; in assay [3] it was 8.04%.

For the compound `Cc1cccc2nc(-c3ccc(-c4ccc(CN5CCCCC5)cc4)s3)[nH]c12`, the figures for the inhibition in assay [1], in assay [2] and in assay [3] were 4.61%, 2.36% and 3.32%, respectively.

With `O=C(NCC1CCC(C(=O)O)CC1)c1ccc(/C=C/C(=O)N2CCc3ccccc3C2c2ccc3c(c2)OCO3)cc1` (stereo not drawn), the inhibition in assay [1] is -0.02%; in assay [2], 1.62%; in assay [3], 0.31%.

For `CN(c1ccc(NC(=O)c2cccc(F)c2)cc1)C1CCCN(Cc2cccc(O)c2)C1` (stereo not drawn), the inhibition was -0.85% in assay [1], -2.67% in assay [2] and -0.73% in assay [3].

Take `O=S(=O)(c1ccccc1Cl)N1CCCCC(c2ccc(C(F)(F)F)cc2)=N1`: the inhibition is 1.24% in assay [1], 2.48% in assay [2] and -2.05% in assay [3].

On to `CS(=O)(=O)Nc1cccc(-c2cnc3[nH]cc(-c4ccc(C(=O)O)cc4)c3c2)c1`, for which the inhibition amounted to 0.37% in assay [1], 0.36% in assay [2] and 3.74% in assay [3].

For `O=C(/C=C/c1ccc2ccccc2c1)NCC1(c2ccc(-c3ccccc3)cc2)CCOCC1`, the inhibition in assay [1] was determined as 2.52%; in assay [2] it was 2.55%; in assay [3] it was 3.08%.

On to `CN(C)c1ccc(-c2csc(C(=O)NC3CCN(CCC(C)(C)C)C3)c2)cc1` (stereo not drawn), for which the results for the inhibition in assay [1], in assay [2] and in assay [3] were 3.05%, 4.39% and 2.37%, respectively.

As for `CN(c1ccccc1C(=O)Nc1ccccc1Oc1ccccc1)S(=O)(=O)c1ccccc1`, the inhibition in assay [1] came out at 0.02%; in assay [2] it was 0.41%; in assay [3], 5.08%.

As for `N=C(N)Nc1cccc(NC(=O)Nc2cccc(NC(=N)N)c2)c1`, the inhibition stood at 6.92% in assay [1], 4.83% in assay [2] and 3.86% in assay [3].

For `COc1cc(C=NNc2ccnc3cc(Cl)ccc23)ccc1O`, the inhibition in assay [1] worked out at 2.02%; in assay [2], 2.62%; in assay [3], 3.46%.

Turning to `CC(C)(C)NC(=O)C(c1ccc(F)cc1)N(C(=O)c1ccc(CN2CCOCC2)o1)c1ccc(C2CCCCC2)cc1` (stereo not drawn), the inhibition came out at 2.43% in assay [1], 2.31% in assay [2] and 0.51% in assay [3].

With `Cc1cc(N(C)C)nc(Nc2ccc(NC(=O)C(C)Oc3ccccc3)cc2)n1` (stereo not drawn), the inhibition in assay [1] came out at 13.2%; in assay [2] it was 14.5%; in assay [3] it was 9.35%.

As for `O=c1cc(NCCC(CNCCc2ccccc2)NCc2cc(Br)cc(Br)c2)[nH]c2ccccc12` (stereo not drawn), the inhibition is -5.14% in assay [1], -3.71% in assay [2] and 2.71% in assay [3].

For the compound `NC(=O)c1ccc(C(=O)Nc2cccc(-c3cccc(-c4nc5cc(C(F)(F)F)ccc5[nH]4)c3)c2)cc1`, the inhibition was determined as 3.29% in assay [1], 5.6% in assay [2] and 2.11% in assay [3].

Consider `ON=C(c1nc2ccccc2[nH]1)c1nc2ccccc2[nH]1`, for which the inhibition in assay [1] was -0.84%; in assay [2], -0.51%; in assay [3] it was 0.76%.

In the case of `COc1cc2c(cc1S(=O)(=O)c1ccc(OCc3ccc(Cl)cc3)cc1)CCN(Cc1ccc(NC(C)=O)s1)CC2`, the inhibition in assay [1] is 4.82%; in assay [2], 4.31%; in assay [3], -0.61%.

Regarding `COc1ccc(Nc2ncc3c(-c4ccc(NC(=O)c5cccc(C(F)(F)F)c5)cc4)c[nH]c3n2)cc1OC`, the inhibition in assay [1] was 0.57%; in assay [2], -0.05%; in assay [3] it was -0.51%.

For the origin of these results see ChEMBL document CHEMBL3433997, “St. Jude Leishmania screening dataset” (2016).
